# High-throughput results: PubChem BioAssay, National Center for Advancing Translational Sciences (NCATS)
# Shown are actives, neighbours in structure and some others; about 7.3% of the full set was active somewhere.
# SMN2 splice up: increases expression of the SMN2 splice variant; AID 1458; HEK293 SMN2-luciferase splicing reporter, luminescence, 30-36 h; 210,000 tested, 2.8% active; Potency, µM (doses to about 46.1 µM), without a hit: at the highest dose activity change, positive = activation, usual class: activators; further: % of control where 0% means no effect; nearly all actives have a fitted effect of over 55% in size
#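 HEK293 cells carry an SMN2 minigene-luciferase reporter in which exon 7 inclusion puts luciferase in frame. Cells were seeded at 2000 cells/well, attached for 10-12 hours, then exposed to compounds for 30-36 hours at 37C before ONE-Glo luminescence.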
# FLuc counter: firefly luciferase modulation, counter-screen for miR-21 project; purified FLuc, Km substrates, luminescence inhibition; Potency, µM (titrated, usually from 57.5 µM), without a hit: at the highest dose activity change, negative = inhibition, most hits filed as inhibitors; 360,000 tested, 6.9% active;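 further: plate controls were vehicle for no effect and reference inhibitor for full effect; nearly all actives have a fitted effect of over 55% in size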
# Target sequence (P08659 whole entry, looked up): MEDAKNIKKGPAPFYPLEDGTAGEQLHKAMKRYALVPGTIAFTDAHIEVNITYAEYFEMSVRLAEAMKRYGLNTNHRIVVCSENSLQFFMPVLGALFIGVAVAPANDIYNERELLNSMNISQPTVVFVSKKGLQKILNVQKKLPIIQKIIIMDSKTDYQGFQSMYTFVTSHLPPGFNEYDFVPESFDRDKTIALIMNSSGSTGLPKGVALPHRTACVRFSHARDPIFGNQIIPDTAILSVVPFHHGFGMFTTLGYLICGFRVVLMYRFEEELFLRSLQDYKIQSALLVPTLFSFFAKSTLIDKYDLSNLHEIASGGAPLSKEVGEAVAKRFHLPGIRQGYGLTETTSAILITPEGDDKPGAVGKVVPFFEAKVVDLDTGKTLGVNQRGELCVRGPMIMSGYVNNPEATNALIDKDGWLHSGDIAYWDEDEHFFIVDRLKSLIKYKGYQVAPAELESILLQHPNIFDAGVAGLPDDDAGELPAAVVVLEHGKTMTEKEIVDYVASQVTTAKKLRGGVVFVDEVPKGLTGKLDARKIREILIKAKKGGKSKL
#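 Purified P. pyralis luciferase, 10 nM final, with Km-level 10 uM D-luciferin and 10 uM ATP in 50 mM Tris acetate pH 7.5, 10 mM Mg acetate, 0.01% Tween-20, 0.05% BSA; 6-point qHTS titration about 60 µM downward; luminescence read.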
# Rab9 prom act: Rab9 promoter activation | Potency, µM (titrated, usually from 9.22 µM), without a hit: at the top dose activation, negative = inhibition, usual class: activators | Huh7 Rab9 promoter-luciferase reporter, luminescence, 24 h | 320,000 tested, 2.8% active; further: % of control where 0% means no effect; nearly all actives have a fitted effect of over 60% in size
#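 Luciferase signal after 10 min detection reagent at ambient indicates Rab9 promoter upregulation; stably transfected Huh7 cells were treated 24 h with compound in DMSO at 37 °C, 5% CO2.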
# NPC1 prom act: NPC1 promoter activation; Huh7 NPC1 promoter luciferase reporter, 24 h; Potency, µM (highest dose often 9.22 µM), for inactives: at the top dose activation, actives largely listed as activators; 320,000 tested, 2.4% active; further: % of control where 0% means no effect; nearly all actives have a fitted effect of over 60% in size
#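 Quantitative HTS used a cell-based reporter: Huh7 cells stably bearing the NPC1 promoter upstream of luciferase were treated with compounds for 24 h, and promoter activation was read as luminescence.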
# ELG1 genotox: induces genotoxicity in HEK293T cells with luciferase-tagged ELG1; HEK293T ELG1-luciferase reporter, luminescence, 16 h; Potency, µM (highest dose often 46 µM), inactives show at the highest dose activity change, positive = activation, most hits filed as activators; 330,000 tested, 1.3% active; further: % of control where 0% means no effect; nearly all actives have a fitted effect of over 60% in size
#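 After overnight (16 hr) compound treatment at 37 °C, ELG1-luciferase HEK293T cells were lysed with ONE-Glo; luminescence quantified 30 min later at room temperature.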
# p53 reactivator: restores transcriptional activity of mutant p53; AID 504706; Potency, µM (series often up to 92.2 µM), inactives show at the top dose activity change, positive = activation, usual class: activators; H1299 p53-A138V BP100-luciferase reporter, luminescence, 24 h; 320,000 tested, 0.063% active; further: % of control where 0% means no effect; nearly all actives have a fitted effect of over 45% in size
#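 p53-null H1299 cells stably carrying temperature-sensitive p53-A138V and a BP100-luciferase reporter were pinned with compounds (4-point, 1:5 series) and held 24 hrs at 37 deg C. Luminescence was read 10 min after detection reagent.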
# * = called active by the depositor; ? = inconclusive; . = not tested or not shown; [ ] = dose if it differs, or a comment. The call rests on the fitted dose curve; in most records, active means well fitted curve in the direction sought with a large enough effect; inconclusive means small, poorly fitted or top-dose-only effect, or another doubt; inactive means no such curve, though single readings can be large; an effect the other way counts as inactive or inconclusive. Potency means the concentration at half of the fitted maximal effect.
SMILES,SMN2 splice up,FLuc counter,Rab9 prom act,NPC1 prom act,ELG1 genotox,p53 reactivator
COc1ccc(/C=C/C(=O)NC(=S)Nc2ccc(S(=O)(=O)Nc3cc(OC)ncn3)cc2)cc1,0.1%,15.1µM*,5.1%,-0.8%,1.4%,4.8%
Cc1ccc(C(=O)Nc2nc(=O)n(C(=O)c3ccccc3C)s2)cc1,19.7%,15.1µM*,?,14.6%,16.9%,8.2%
COc1cccc(-c2cc(C(=O)Nc3cc(OC)c(OC)c(OC)c3)no2)c1,8.8%,?,-7.0%,-17.1%,-22.9%,-32.8%
Cc1ccc(NC(=O)CCCN2C(=S)NC(C)(C)CC2C)cc1 (stereo unspecified),3.9%,0.1%,-2.2%,-3.9%,-0.4%,?
Cc1cc(C)c(NC(=O)CSc2ccc3nnc(CCNC(=O)c4ccccc4)n3n2)c(C)c1,9.6%,4.6%,-1.4%,6.1%,-0.8%,-11.3%
COC(=O)N/N=C/c1cn(Cc2ccccc2Cl)c2ccccc12,-62.3%,1.4%,2.0%,-3.9%,-1.4%,-4.0%
COC(=O)COc1ccc2cc(-c3ccc(OC)cc3)c(=O)oc2c1,.,?,0.1%,-3.5%,4.1%,10.8%
Cc1cc2c(cc1S(=O)(=O)NCc1ccc(F)cc1)OCCN2C,.,-13.4%,.,.,.,.
CC(=O)c1nc2ccccc2n1CCc1ccccc1,17.4%,5.6%,-8.2%,7.9%,-9.6%,5.4%
COc1ccc(-n2cc3ccc([N+](=O)[O-])cc3n2)cc1,.,0.953µM*,0.447µM*,0.708µM*,?,29.5%
CN1C2CCC1/C(=C/c1cccn1C)C(=O)/C2=C\c1cccn1C,-50.0%,0.8%,-1.1%,-1.8%,-10.4%,-23.1%
O=c1oc2ccccc2c(Nc2ccccc2O)c1[N+](=O)[O-],.,0.2%,11.1%,-0.5%,2.2%,6.3%
CCOc1ccccc1CNC(=O)C1CCN(Cc2cc3ccccc3n2Cc2ccccc2)CC1,.,3.4%,.,.,.,.
CCOC(=O)c1sc(NC(=O)Nc2ccccc2Cl)cc1C,0.708µM*,0.426µM*,0.631µM*,0.708µM*,?,?
O=C1C(Cc2ccccc2)Nc2ncnc(N3CCCCC3)c2N1Cc1ccccc1 (stereo unspecified),.,.,.,.,0.6%,-5.6%
COc1c(O)ccc(/C=C(\C#N)c2nc3ccccc3[nH]2)c1[N+](=O)[O-],18.4%,26.9µM*,12.2%,6.1%,1.0%,19.5%
Cc1c(/C=C/C(=O)c2ccc(O)cc2)cnn1C,?,10.7µM*,?,?,20.6µM*,?
CNc1ncc(C(=O)c2ccccc2)s1,17.1%,?,?,?,?,8.0%
COC(=O)c1ccccc1NC(=O)CNC(=O)c1ccc(OC)cc1,-7.2%,-1.2%,-5.1%,-4.3%,4.9%,-2.2%
COc1ccc2nc(NC(=O)CSc3nnc(-c4ccoc4C)n3C)sc2c1,?,2.69µM*,3.55µM*,2.82µM*,19.4%,?
CCOc1ccc(C(=O)N2CCCC2)cc1,6.6%,0.2%,1.4%,-2.0%,2.8%,8.6%
CCOc1ccc(-n2c(=O)c3c(C)c(C)sc3n(CC(=O)c3ccccc3)c2=O)cc1,-0.2%,-0.4%,.,.,.,.
COc1cccc(/C=C2\CCC(C3CCCC3)C2=O)c1 (stereo unspecified),.,1.69µM*,?,?,?,?
CC(C)C(C(=O)O)N1C(=O)/C(=C/c2cccn2C)SC1=S (stereo unspecified),-6.3%,21.3µM*,3.0%,0.6%,2.3%,17.2%
Cc1ccc(S(=O)(=O)NCC(=O)OCC(=O)c2cc(C)n(-c3ccccc3)c2C)cc1,?,15.1µM*,0.2%,-1.2%,2.9%,2.8%
SMILES,SMN2 splice up,FLuc counter,Rab9 prom act,NPC1 prom act,ELG1 genotox,p53 reactivator
CCOc1ccc(-n2c(SCC(=O)N3CCOCC3)nc3c([nH]c4ccccc43)c2=O)cc1,.,-3.2%,.,.,.,.
Cc1ccc(-c2cc3c(nn2)-c2ccccc2C3=O)cc1,.,0.0757µM*,?,?,?,-10.4%
CCOc1ccc(-c2cc(-c3nc(-c4ccc(OC)c(OC)c4)no3)[nH]n2)cc1,.,19µM*,.,.,.,.
CCN(C(=O)c1ccc2c(c1)OCO2)C12CC3CC(CC(C3)C1)C2,.,.,.,.,-5.1%,-0.6%
CCN(CC)c1ccc(NC(=O)Cn2cc3c(n2)CCCC3)c(C)c1,-0.8%,7.4%,.,.,.,.
O=C(C1CCC(Cn2c(=O)c3sccc3n(Cc3ccccc3)c2=O)CC1)N1CCOCC1 (stereo unspecified),.,-5.0%,.,.,.,.
CCc1ccccc1NC(=O)CN(C)C(=O)CSc1nnc(Nc2ccc(C)cc2)s1,-23.3%,9.53µM*,-4.4%,-0.3%,-3.0%,-4.1%
Cc1cc(C)n(CC(C)NC(=O)c2cc(COc3ccc(F)c(F)c3)on2)n1 (stereo unspecified),.,?,25.6%,?,13.5%,.
Clc1ccc(C2=NNC(=NCc3ccc4c(c3)OCO4)SC2)cc1,.,19µM*,15.4%,14.7%,-7.3%,2.4%
CCc1ccc(NC(=O)c2cnn(-c3ccccc3)c2C)cc1,5.62µM*,0.675µM*,0.562µM*,0.501µM*,?,?
Cc1ccc(-c2csc(C(C#N)=C3CCCC3)n2)cc1,17.8µM*,2.69µM*,4.47µM*,3.16µM*,?,22.0%
O=C(Cn1cc(SCc2c(F)cccc2Cl)c2ccccc21)N1CCCC1,.,16.9µM*,.,.,.,.
CCC(=O)NNc1ncnc2c1cnn2-c1ccc(C)c(Cl)c1,.,21.3µM*,.,.,.,.
Cc1ccccc1Nc1nc(CSc2nnc(-c3ccoc3C)n2C)cs1,13.6%,16.9µM*,3.2%,18.6%,6.8%,?
CCCCNC(=O)c1cc(-c2ccc(F)cc2)on1,25.1µM*,9.53µM*,3.98µM*,3.55µM*,?,?
COc1ccc(C(=O)COC(=O)CCc2ccccc2)cc1,.,26.9µM*,-2.2%,-5.4%,-2.7%,-1.9%
CCCN1C(=O)S/C(=C\c2ccc(N3CCOCC3)o2)C1=O,-23.3%,?,?,22.0%,?,-4.3%
COc1ccc(COC(=O)C2CCN(S(=O)(=O)c3ccc(C)cc3)CC2)cc1,.,8.2%,3.6%,2.0%,3.0%,5.4%
